In PubChem BioAssay:
Unmarked numbers belong to inactive results. No rule for the calls is given here.

target: Pantothenate synthetase (Mycobacterium tuberculosis (strain ATCC 25618 / H37Rv)) (UniProt P9WIL5); experiment: Recombinant Mtb pantothenate synthetase (PanC) inhibitors, coupled enzyme, confirmatory (AID 375); settings: coupled enzyme assay; at 10 µM, hits give high values;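 also: 0% = full reaction with vehicle and 100% = no enzyme background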
Sequence (P9WIL5 whole entry, looked up): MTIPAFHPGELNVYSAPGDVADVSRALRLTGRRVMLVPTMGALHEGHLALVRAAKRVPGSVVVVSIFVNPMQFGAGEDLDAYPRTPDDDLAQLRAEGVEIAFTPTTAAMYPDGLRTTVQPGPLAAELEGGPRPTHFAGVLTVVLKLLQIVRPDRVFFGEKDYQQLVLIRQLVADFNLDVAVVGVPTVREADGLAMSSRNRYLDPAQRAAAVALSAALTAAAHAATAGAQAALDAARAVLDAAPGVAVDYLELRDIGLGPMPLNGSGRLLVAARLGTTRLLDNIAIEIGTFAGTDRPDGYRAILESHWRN

Structure (SMILES) | inhibition [%]
CC(C)Cn1c(N)c(C(=O)NCCN2CCOCC2)c2nc3ccccc3nc21 | 0
Cc1cc(C)n(-c2nnc(C)n2/N=C/c2ccccc2F)n1 | 9
CN(Cc1cccs1)C(=O)CCc1ccc(S(=O)(=O)N2CCOCC2)cc1 | 1
CCc1nnc(NC(=O)NCN2C(=O)C3C4C=CC(C4)C3C2=O)s1 (configuration not stated) | 0
Cc1nn(C)cc1/C=N/O | 0
CCN(CC)Cc1c(C(=O)OC)nnn1-c1nonc1N | 0
COc1cc(CN2CCSCC2)cc(OC)c1OC | 0
O=C(CCn1c(=O)oc2ccccc21)NCCN1CCc2ccccc2C1 | 0
CCNCCNC(=O)c1c(O)c2ccccc2n(CC)c1=O | 0
COc1ccc(C)cc1S(=O)(=O)N(C)CC(=O)Nc1ccc2c(c1)OCCO2 | 2
CCS(=O)(=O)N1CCCC(C(=O)NCCc2ccc(OC)c(OC)c2)C1 (configuration not stated) | 4
CCCOC(=O)c1ccc(-c2c(C)noc2-c2ccc(OC)cc2O)o1 | 0
CCCSc1nnc(N2C(=O)CC(c3ccsc3)C3=C2CCCC3=O)s1 (configuration not stated) | 0
COc1ccc2nc(CC(C)(C)CC(=O)O)c[n+]([O-])c2c1 | 10
Cc1cc(C)cc(C(=O)N2CCC(C(N)=O)CC2)c1 | 0
Cc1coc(NC(=O)CSc2nc(-c3ccncc3)cc(C(F)(F)F)c2C#N)n1 | 0
CCOc1cc(NC(=O)c2ccco2)c(OCC)cc1NC(=O)COc1ccccc1C | 0
